The list shows a part of the results. A number with no mark means an inactive call. The source made the active and inactive calls. Cut-off read from the data, not from the text of the source: active = activation above about 24%; inactive = the rest.
target: Peroxisome proliferator-activated receptor gamma (Homo sapiens) + Nuclear receptor coactivator 3 (Homo sapiens) (UniProt P37231+Q9Y6Q9); test: agonists promoting SRC-3 binding to PPARgamma – biochemical, confirmation (AID 1301); details: biochemical PPARgamma-SRC-3 coactivator recruitment, agonist mode; at 8 µM; stronger effect = higher value;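 note: 0% = vehicle wells and 100% = reference agonist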
Sequence (P37231 whole entry, looked up): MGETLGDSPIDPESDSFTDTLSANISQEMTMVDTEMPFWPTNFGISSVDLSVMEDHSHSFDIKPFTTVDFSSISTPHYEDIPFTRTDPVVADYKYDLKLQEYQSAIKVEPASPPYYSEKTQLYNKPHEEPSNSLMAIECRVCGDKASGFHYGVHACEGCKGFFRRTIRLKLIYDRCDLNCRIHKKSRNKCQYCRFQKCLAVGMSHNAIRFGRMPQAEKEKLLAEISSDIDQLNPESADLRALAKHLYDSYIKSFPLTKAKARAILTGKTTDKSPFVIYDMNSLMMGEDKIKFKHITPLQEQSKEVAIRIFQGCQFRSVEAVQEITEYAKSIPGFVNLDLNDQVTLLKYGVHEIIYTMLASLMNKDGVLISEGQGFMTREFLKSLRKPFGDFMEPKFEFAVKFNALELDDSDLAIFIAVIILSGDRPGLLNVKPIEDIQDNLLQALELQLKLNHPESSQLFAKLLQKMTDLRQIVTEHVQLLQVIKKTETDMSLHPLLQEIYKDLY
Sequence (Q9Y6Q9 whole entry, looked up): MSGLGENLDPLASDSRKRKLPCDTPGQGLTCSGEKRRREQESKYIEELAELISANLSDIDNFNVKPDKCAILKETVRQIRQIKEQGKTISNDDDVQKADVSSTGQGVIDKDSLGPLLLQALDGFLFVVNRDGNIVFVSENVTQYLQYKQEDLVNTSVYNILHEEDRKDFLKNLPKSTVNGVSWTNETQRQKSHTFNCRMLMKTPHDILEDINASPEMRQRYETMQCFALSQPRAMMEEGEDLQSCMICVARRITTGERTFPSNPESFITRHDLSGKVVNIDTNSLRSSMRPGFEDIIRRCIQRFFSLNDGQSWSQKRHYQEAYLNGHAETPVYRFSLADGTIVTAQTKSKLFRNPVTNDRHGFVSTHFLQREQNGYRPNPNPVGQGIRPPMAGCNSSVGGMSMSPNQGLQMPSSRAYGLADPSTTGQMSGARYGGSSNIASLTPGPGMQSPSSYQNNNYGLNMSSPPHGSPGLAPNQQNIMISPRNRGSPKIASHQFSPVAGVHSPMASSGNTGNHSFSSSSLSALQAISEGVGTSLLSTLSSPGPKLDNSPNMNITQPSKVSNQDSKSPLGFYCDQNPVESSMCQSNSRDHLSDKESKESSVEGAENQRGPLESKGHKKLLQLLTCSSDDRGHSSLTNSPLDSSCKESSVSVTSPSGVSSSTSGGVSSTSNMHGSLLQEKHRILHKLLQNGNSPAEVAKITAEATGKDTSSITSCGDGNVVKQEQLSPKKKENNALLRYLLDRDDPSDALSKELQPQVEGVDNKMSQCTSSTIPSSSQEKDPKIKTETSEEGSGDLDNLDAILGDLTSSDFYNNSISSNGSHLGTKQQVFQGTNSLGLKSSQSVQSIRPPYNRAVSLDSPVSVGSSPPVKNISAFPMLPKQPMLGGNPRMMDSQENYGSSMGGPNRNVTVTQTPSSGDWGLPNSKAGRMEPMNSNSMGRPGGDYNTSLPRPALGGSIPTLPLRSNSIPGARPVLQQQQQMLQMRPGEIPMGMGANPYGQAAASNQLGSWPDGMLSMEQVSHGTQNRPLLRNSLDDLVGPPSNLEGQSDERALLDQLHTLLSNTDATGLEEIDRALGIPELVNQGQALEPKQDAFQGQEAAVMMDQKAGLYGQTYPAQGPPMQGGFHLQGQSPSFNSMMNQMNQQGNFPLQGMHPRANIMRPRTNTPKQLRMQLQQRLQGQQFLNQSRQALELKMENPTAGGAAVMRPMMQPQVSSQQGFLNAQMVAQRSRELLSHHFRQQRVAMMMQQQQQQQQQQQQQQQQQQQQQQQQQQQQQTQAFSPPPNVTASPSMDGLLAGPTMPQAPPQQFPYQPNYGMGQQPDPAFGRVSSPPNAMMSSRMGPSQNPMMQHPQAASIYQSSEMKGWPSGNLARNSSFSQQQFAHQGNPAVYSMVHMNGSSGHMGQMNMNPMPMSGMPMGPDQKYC

Structure (SMILES) | activation
NC(=O)CSc1oc(-c2cccs2)nc1S(=O)(=O)c1ccccc1 | 26.5% (active)
CCn1c(=O)cc(SCC(=O)NCc2ccc3c(c2)OCO3)c2ccccc21 | 18.1%
CCN(CCCNC(=O)CSc1cc(=O)n(C)c2cc(Cl)ccc12)Cc1ccccc1 | 20.4%
CCOc1ccc(NC(=O)CSc2ncnc3c2sc2ccccc23)cc1 | 32.6% (active)
COC(=O)c1[nH]c2ccc(Br)cc2c1NC(=O)Oc1ccccc1 | 4.54%
CCc1c(-c2ccccc2)nc(N)c(C#N)c1-c1cccs1 | 8.84%
COC(=O)c1ccccc1SC1CC(=O)N(c2cccc(C)c2)C1=O (stereo unspecified) | 10.9%
Nc1ccc(Nc2ccccc2)cc1 | 6.91%
O=C(Oc1ccccc1)Oc1ccc2c(c1)oc(=O)c1ccccc12 | 19.9%
CCOC(=O)C1CCN(C(=O)CSc2cc(=O)n(C)c3ccccc23)CC1 | 24.4% (active)
CSc1c(SCc2ccccc2)cnn(Cc2ccccc2)c1=O | 25.9% (active)
CC(C(=O)N1CCOCC1)N1c2cccc3cccc(c23)S1(=O)=O (stereo unspecified) | 1.88%
Cn1c(-c2sc3cc(C(F)(F)F)cnc3c2-c2ccccc2)n[nH]c1=S | 53.5% (active)
Cc1cc(C)c2c(c1)cc(C)c1nnc(SCC(=O)Nc3cc(C)on3)n12 | 12.5%
CCn1c(SCC(=O)Nc2cccc(F)c2)nnc1-c1cc2cc(Br)ccc2o1 | 14.3%
Cc1ccc(-c2cc(C(=O)NCc3cn(C)nc3C)c3cc(Br)ccc3n2)cc1 | 16.9%
